The values that follow come from PubChem BioAssay AID720569 (National Center for Advancing Translational Sciences (NCATS), 2013).

This is one part of the list. Inconclusive results are not listed. Active and inactive are the calls of the source. The call rests on the fitted dose curve; in most records, active means well fitted inhibition curve with a large enough effect; inconclusive means small, poorly fitted or top-dose-only effect; inactive means no such curve, though single readings can be large or run the other way.
Potency means the concentration at half of the fitted maximal effect.

For this test, the system named is pyruvate kinase (Trypanosoma brucei). Nature of the test: qHTS of Trypanosoma Brucei Inhibitors: Confirmatory Assay for Cherry-picked Compounds. Further: nearly all actives have a fitted effect of over 70% in size. Particulars: recombinant TbPYK, Kinase-Glo ATP luminescence. An excerpt: Members of the Trypanosomatidae family of parasitic protozoans cause a spectrum of diseases throughout the tropical and subtropical world. Sleeping sickness, caused by two subspecies of Trypanosoma brucei, is endemic to areas of sub-Saharan Africa, while Chagas' disease, a manifestation of Trypanosoma cruzi infection, is prevalent throughout Central and South America. In addition, many species of Leishmania are responsible for a range of cutaneous and visceral diseases, causing ulcers, destructive lesions and kalaazar, a lethal infection of the viscera. These diseases cause severe public health and economic burdens on populations that are often already caught in a tragic cycle of poverty, poor nutrition and disease. Collectively, parasites of the trypanosomatid family infect 30 million people worldwide (~500 million live in endemic areas), and account for ~130K deaths annually. Existing treatments have developed little in the past 50 years, and suffer from toxicity, poor efficacy and resistance; the goal of this project is to develop lead drugs that will be suitable for entry into pre-clinical trials. […] Glycolysis in axenically cultured T. cruzi, representing the intracellular pathogenic stage, is also essential for these parasites. {Engel, 1987} This project aims to discover and optimize selective inhibitors of the glycolytic enzyme pyruvate kinase (PYK) from Trypanosoma brucei, the parasite that causes sleeping sickness. […] Trypanosomatid PYKs show significant differences from their human counterparts including only 47-50% sequence identity and different allosteric and activation properties.{Callens, 1992} To this end, a qHTS was done against the MLSMR to discover inhibitors. NIH Molecular Libraries Probe Production Network [MLPCN] NIH Chemical Genomics Center [NCGC] Grant: MH095452 PI Name: Malcolm Walkinshaw, University of Edinburgh
Two uL of TbPYK/substrate buffer (columns 1-3, 5-48) are dispensed into Greiner white solid bottom 1536-well assay plates; column 4 receives only TEA buffer as 0x TbPYK controls. Compounds are then transferred via Kalypsys pin tool equipped with 1536-pin array (10 nL slotted pins, V&P Scientific, San Diego, CA). Following addition of compound, 2 uL of ADP (130 uM final concentration, all columns) is added to initiate the reaction. The plates are then incubated at room temperature for 45 minutes. Kinase-Glo Plus reagent is added (3 uL) and plates incubated for 10 minutes, before being transferred to a ViewLux high-throughput CCD imager (PerkinElmer) wherein single end-point measurements of luminescence are acquired using a clear filter. All reagents are diluted in an assay buffer consisting of 50 mM TEA (pH 7.2), 100 mM KCl, 10 mM MgCl2, 0.05% BSA and 0.01% Tween-20. […]
Background: In qHTS, concentration-response curves come from the screen itself.
As to `Cc1ccc2c(c1)=C/C(=C\c1c(O)[nH]c(=O)[nH]c1=O)C(=O)N=2`, the Potency was 17.8 µM (active).
Regarding `O=C1NC(=O)N(c2ccccc2)C(=O)/C1=C/c1ccc([N+](=O)[O-])s1`, the Potency was 8.91 µM (active).
Take `COc1ccc(N2C(=O)/C(=C/c3ccco3)C(=O)NC2=S)cc1`: the Potency was 14.1 µM (active).
In the case of `O=C(O)CCn1cc(C=C2C(=O)NC(=S)NC2=O)c(-c2cccc(Br)c2)n1`, the Potency is 6.31 µM (active).
